From PubChem BioAssay (NCATS)
Values joined by “and” are separate entries in the source; they are usually repeats but may differ in a detail not shown here. Identical values can stand only once. Records with an inconclusive call do not appear. Where a call stands in place of a potency, no number is given. Some structures have more than one record in an assay (separate samples or runs), and their calls can disagree. Active and inactive are the calls of the source. Unless noted, the call rests on the fitted dose curve; in most records, active means well fitted curve in the direction sought with a large enough effect; inconclusive means small, poorly fitted or top-dose-only effect, or another doubt; inactive means no such curve, though single readings can be large; an effect the other way counts as inactive or inconclusive.

Tests used:
[1] = target: Arylsulfatase A (Homo sapiens) (UniProt P15289); experiment: qHTS screen for enhancers of Arylsulfatase A (ASA1): LOPAC Validation Assay (AID 720538); further: potency means the concentration at half of the fitted maximal effect
Procedure, shortened: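 Cell-based enhancement test: residual ASA activity in SV40-transformed I179S patient fibroblasts is measured by pNCS turnover (0.5mM final, 14h, room temperature) following 48h compound incubation; higher fluorescence indicates activation.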

[2] = qHTS for Activators of Parkin Expression: LOPAC Validation Assay (NLuc Reporter) (AID 720572; further: potency means the concentration at half of the fitted maximal effect)
Procedure, shortened: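 NLuc signal, read 10 min after reagent and following a prior FLuc read, is normalized to DMSO (0) and positive controls (100%). Cells: neuronal Parkin-promoter coincidence reporter line; compounds tested 7-point, 24 h, 37 C, 5% CO2.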

[3] = qHTS for Activators of Parkin Expression: LOPAC Validation Assay (FLuc Reporter) (AID 720573)
Procedure, shortened: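 Readout is FLuc luminescence from neuronal reporter cells (Parkin promoter, FLuc plus NLuc) after 24 h compound exposure in dose response. Values normalized to neutral DMSO and positive-control compounds.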

[4] = qHTS assay for small molecule agonists of the antioxidant response element (ARE) signaling pathway measured by Nrf2-dependant transcriptional activity (AID 720636; active means well fitted curve in the direction sought with a large enough effect in the repeat runs; an effect the other way counts as inactive or inconclusive;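 further: HepG2 cells with an ARE-driven luciferase reporter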)
Procedure, shortened: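 In HepG2 cells engineered with an Nrf2-responsive luciferase gene, ARE induction was quantified as luminescence after 16 hr compound treatment at 37 C.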

[5] = qHTS for compounds that reverse cellular toxicity of Amyloid beta (A-beta) peptide in yeast: LOPAC Validation Assay (AID 720559)
Procedure, shortened: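 Here, A-beta-toxic yeast grow with test compounds at 30 C for 48 hr before optical density at 600 nm is recorded; data are normalized against DMSO and the FeCl3-clioquinol control.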

[6] = qHTS assay for small molecule antagonists of the retinoid-related orphan receptor gamma (ROR-gamma) signaling pathway - cell viability counter screen (AID 720652; active means well fitted curve in the direction sought with a large enough effect in the repeat runs; an effect the other way counts as inactive or inconclusive;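 further: compound exposure lasted 16 hr before ATP read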; further: potency means the concentration at half of the fitted maximal effect)
Procedure, shortened: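 CHO RORE-LUC/TET-ROR line, 1,000 cells/well, 37 C 5% CO2 5 hr; cpd or DMSO + doxycycline induction, 16 hr. CellTiter-Glo, 30 min RT, luminescence = ATP content.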

Arylsulfatase A (Homo sapiens), sequence (P15289 whole entry, looked up): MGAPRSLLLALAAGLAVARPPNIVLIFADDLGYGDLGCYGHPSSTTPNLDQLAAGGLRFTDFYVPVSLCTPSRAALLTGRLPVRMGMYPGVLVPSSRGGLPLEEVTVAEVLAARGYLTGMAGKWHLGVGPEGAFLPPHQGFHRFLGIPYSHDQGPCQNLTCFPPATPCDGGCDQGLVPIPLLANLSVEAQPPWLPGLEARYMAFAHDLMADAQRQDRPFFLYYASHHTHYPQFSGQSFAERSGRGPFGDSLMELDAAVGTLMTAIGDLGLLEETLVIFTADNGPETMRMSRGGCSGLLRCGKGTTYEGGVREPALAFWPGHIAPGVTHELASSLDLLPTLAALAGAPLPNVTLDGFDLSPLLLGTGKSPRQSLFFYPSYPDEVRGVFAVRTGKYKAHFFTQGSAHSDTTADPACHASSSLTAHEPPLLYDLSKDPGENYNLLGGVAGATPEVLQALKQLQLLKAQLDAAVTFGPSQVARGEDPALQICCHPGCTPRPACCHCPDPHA

In the case of `CC(C)(C)c1onc(OCP(=O)(O)O)c1CC(N)C(=O)O` (stereo unspecified), the Potency [1] is reported as “inactive and 4.26 µM (active)”, the Potency [2] is reported as “inactive” and the outcome [3] is reported as “inactive”.
In the case of `CN1CCN(C2Cc3ccccc3Sc3ccc(Cl)cc32)CC1` (stereo unspecified), the Potency [1] is reported as “inactive”, the Potency [2] is reported as “inactive” and the outcome [3] is reported as “inactive”.
With `CC(C)(C(=O)O)c1ccc(C(O)CCCN2CCC(C(O)(c3ccccc3)c3ccccc3)CC2)cc1` (stereo unspecified) the Potency [1] was “inactive”, the Potency [2] was “inactive” and the outcome [3] was “inactive”.
For `OCCN1CCN(CCCN2c3ccccc3Sc3ccc(Cl)cc32)CC1`, the Potency [1] was “inactive”, the Potency [2] was “inactive” and the outcome [3] was “inactive”.
With `COc1ccc(Cl)cc1C(=O)NCCc1ccc(S(=O)(=O)NC(=O)NC2CCCCC2)cc1` the Potency [1] was “inactive”, the outcome [3] was “inactive” and the outcome [4] was “inactive”.
For `N=c1c[n+](N2CCOCC2)[n-]o1`, the Potency [1] was “inactive”, the Potency [2] was “inactive” and the outcome [3] was “inactive”.
With `COC(=O)C1=C(C)NC(C)=C(C(=O)OC)C1c1ccccc1[N+](=O)[O-]` the Potency [1] was “inactive”.
For `COCCOC(=O)C1=C(C)NC(C)=C(C(=O)OC/C=C/c2ccccc2)C1c1cccc([N+](=O)[O-])c1` (stereo unspecified), the outcome [5] was “inactive”, the Potency [2] was 5.17 µM (active) and the outcome [3] was “inactive”.
With `CN(C)CCOC(C)(c1ccccc1)c1ccccn1` (stereo unspecified) the Potency [1] was “inactive” and the outcome [4] was “inactive”.
With `CNCC(O)c1ccc(O)c(O)c1` (stereo unspecified) the Potency [2] was “inactive” and the outcome [3] was “inactive”.
In the case of `CSc1ccc2c(c1)N(CCC1CCCCN1C)c1ccccc1S2` (stereo unspecified), the Potency [2] is reported as “inactive” and the outcome [3] is reported as “inactive”.
With `Cc1c(O)cccc1C(=O)N[C@@H](CSc1ccccc1)[C@H](O)CN1C[C@H]2CCCC[C@H]2C[C@H]1C(=O)NC(C)(C)C` the outcome [4] was “inactive” and the Potency [6] was 66.8 µM (active).
In the case of `CC12CCC(CC1)C(C)(C)O2`, the outcome [4] is reported as “inactive” and the Potency [6] is reported as “inactive”.
In the case of `NCCNCCNCCN`, the outcome [4] is reported as “inactive” and the Potency [6] is reported as “inactive”.
In the case of `NC(=O)N/N=C/c1ccc([N+](=O)[O-])o1`, the Potency [6] is reported as “inactive”.
With `CC1(C)[C@@H]2CC[C@@]1(C)C(=O)C2` the outcome [4] was “inactive” and the Potency [6] was “inactive”.
With `[Cl][In]([Cl])[Cl]` the Potency [6] was “inactive”.
For `CNCCC(Oc1ccc(C(F)(F)F)cc1)c1ccccc1` (stereo unspecified), the Potency [2] was “inactive” and the outcome [3] was “inactive”.
With `CCCCCCCCCCCCOS(=O)(=O)O` the outcome [4] was “inactive” and the Potency [6] was “inactive”.
With `CCCCOC(=O)c1ccc(O)cc1` the Potency [6] was “inactive”.
For `C#CCN(C)Cc1ccccc1`, the Potency [2] was “inactive” and the outcome [3] was “inactive”.
With `O=C1c2c(O)cccc2Cc2cccc(O)c21` the outcome [4] was “inactive” and the Potency [6] was “inactive”.
For `NC(=O)c1ncn([C@@H]2O[C@H](CO)[C@@H](O)[C@H]2O)n1`, the Potency [2] was “inactive”, the outcome [3] was “inactive” and the outcome [4] was “inactive”.
With `O=C1N=C(O)CN1/N=C/c1ccc(-c2ccc([N+](=O)[O-])cc2)o1` the Potency [2] was “inactive” and the outcome [3] was “inactive”.
In the case of `CN(C)CC[C@@H](c1ccc(Cl)cc1)c1ccccn1`, the Potency [2] is reported as “inactive” and the outcome [3] is reported as “inactive”.
In the case of `Cc1cc2nc3c(=O)[nH]c(=O)nc-3n(C[C@H](O)[C@H](O)[C@H](O)CO)c2cc1C`, the outcome [4] is reported as “inactive” and the Potency [6] is reported as “inactive”.
For `CN(C)CCCN1c2ccccc2Sc2ccc(Cl)cc21`, the Potency [2] was “inactive”, the outcome [3] was “inactive” and the outcome [4] was “inactive”.
With `CC(O)COc1ccccc1` (stereo unspecified) the outcome [4] was “inactive”.
For `CCCc1c(OCCCCc2nn[nH]n2)ccc(C(C)=O)c1O`, the outcome [4] was “inactive”.
With `NC1CCN(c2cccc(Cl)n2)CC1` the outcome [5] was “inactive”, the Potency [2] was “inactive” and the outcome [3] was “inactive”.
For `CN(C)CCC=C1c2ccccc2CCc2ccccc21`, the Potency [2] was “inactive” and the outcome [3] was “inactive”.
For `NCCNCCNCCNCCN`, the outcome [4] was “inactive” and the Potency [6] was “inactive”.
In the case of `Oc1cccc(O)c1`, the outcome [4] is reported as “inactive”.
In the case of `C[C@]12CC[C@@H]3c4ccc(O)cc4CC[C@H]3[C@@H]1CCC2=O`, the Potency [2] is reported as “inactive”, the outcome [3] is reported as “inactive” and the outcome [4] is reported as “inactive”.
In the case of `COc1ccccc1O`, the outcome [4] is reported as “inactive” and the Potency [6] is reported as “inactive”.
With `CNC(=O)Oc1ccc2c(c1)[C@]1(C)CCN(C)[C@@H]1N2C` the Potency [2] was “inactive”, the outcome [3] was “inactive” and the outcome [4] was “inactive”.
For `O=S(=O)(O)NC1CCCCC1`, the outcome [4] was “inactive”.
For `Nc1ncnc2c1ncn2[C@@H]1O[C@H](CO)[C@@H](O)[C@H]1O`, the outcome [5] was “inactive”, the Potency [2] was “inactive” and the outcome [3] was “inactive”.
In the case of `Cc1cccc(Nc2cc(Cl)nc(SCC(=O)O)n2)c1C`, the outcome [4] is reported as “inactive”.
In the case of `CCN(CC)CCOC(=O)C1(C2CCCCC2)CCCCC1`, the Potency [2] is reported as “inactive” and the outcome [3] is reported as “inactive”.
With `CC(O)CN(CCN(CC(C)O)CC(C)O)CC(C)O` (stereo unspecified) the outcome [4] was “inactive”.
With `CCCCC(CC)COC(=O)c1ccccc1O` (stereo unspecified) the outcome [4] was “inactive”.
With `O=C1O[C@H]([C@@H](O)CO)C(O)=C1O` the outcome [4] was “inactive” and the Potency [6] was “inactive”.
With `O=C1NS(=O)(=O)c2ccccc21` the outcome [4] was “inactive”.
In the case of `Cc1cc(CC(=O)O)n(C)c1C(=O)c1ccc(Cl)cc1`, the outcome [4] is reported as “inactive” and the Potency [6] is reported as “inactive”.
